NR3A LBD binder: NR3A (human) ligand-binding domain modulation | NR3A LBD differential scanning fluorimetry, Tm shift; 0% = protein alone, 100% = glycine-bound protein | Tm shift relative to glycine control, % at 25 µM | actives 2.5% (n = 340,000) | AID 1259313;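 active means melting temperature shift of at least 10% of the positive control shift, at one fixed dose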
FAS TE block: inhibitors of human fatty acid synthase thioesterase domain | inhibition, % at 15 µM | AID 602261 | P49327 | recombinant FAS-TE, OMFH fluorogenic substrate, fluorescence endpoint | actives 0.67% (n = 360,000);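 active means compounds whose normalised, plate-corrected inhibition of enzyme fluorescence in the single-dose primary screen is 50% or more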
Target sequence (P49327 whole entry, looked up, the tested form may be a part): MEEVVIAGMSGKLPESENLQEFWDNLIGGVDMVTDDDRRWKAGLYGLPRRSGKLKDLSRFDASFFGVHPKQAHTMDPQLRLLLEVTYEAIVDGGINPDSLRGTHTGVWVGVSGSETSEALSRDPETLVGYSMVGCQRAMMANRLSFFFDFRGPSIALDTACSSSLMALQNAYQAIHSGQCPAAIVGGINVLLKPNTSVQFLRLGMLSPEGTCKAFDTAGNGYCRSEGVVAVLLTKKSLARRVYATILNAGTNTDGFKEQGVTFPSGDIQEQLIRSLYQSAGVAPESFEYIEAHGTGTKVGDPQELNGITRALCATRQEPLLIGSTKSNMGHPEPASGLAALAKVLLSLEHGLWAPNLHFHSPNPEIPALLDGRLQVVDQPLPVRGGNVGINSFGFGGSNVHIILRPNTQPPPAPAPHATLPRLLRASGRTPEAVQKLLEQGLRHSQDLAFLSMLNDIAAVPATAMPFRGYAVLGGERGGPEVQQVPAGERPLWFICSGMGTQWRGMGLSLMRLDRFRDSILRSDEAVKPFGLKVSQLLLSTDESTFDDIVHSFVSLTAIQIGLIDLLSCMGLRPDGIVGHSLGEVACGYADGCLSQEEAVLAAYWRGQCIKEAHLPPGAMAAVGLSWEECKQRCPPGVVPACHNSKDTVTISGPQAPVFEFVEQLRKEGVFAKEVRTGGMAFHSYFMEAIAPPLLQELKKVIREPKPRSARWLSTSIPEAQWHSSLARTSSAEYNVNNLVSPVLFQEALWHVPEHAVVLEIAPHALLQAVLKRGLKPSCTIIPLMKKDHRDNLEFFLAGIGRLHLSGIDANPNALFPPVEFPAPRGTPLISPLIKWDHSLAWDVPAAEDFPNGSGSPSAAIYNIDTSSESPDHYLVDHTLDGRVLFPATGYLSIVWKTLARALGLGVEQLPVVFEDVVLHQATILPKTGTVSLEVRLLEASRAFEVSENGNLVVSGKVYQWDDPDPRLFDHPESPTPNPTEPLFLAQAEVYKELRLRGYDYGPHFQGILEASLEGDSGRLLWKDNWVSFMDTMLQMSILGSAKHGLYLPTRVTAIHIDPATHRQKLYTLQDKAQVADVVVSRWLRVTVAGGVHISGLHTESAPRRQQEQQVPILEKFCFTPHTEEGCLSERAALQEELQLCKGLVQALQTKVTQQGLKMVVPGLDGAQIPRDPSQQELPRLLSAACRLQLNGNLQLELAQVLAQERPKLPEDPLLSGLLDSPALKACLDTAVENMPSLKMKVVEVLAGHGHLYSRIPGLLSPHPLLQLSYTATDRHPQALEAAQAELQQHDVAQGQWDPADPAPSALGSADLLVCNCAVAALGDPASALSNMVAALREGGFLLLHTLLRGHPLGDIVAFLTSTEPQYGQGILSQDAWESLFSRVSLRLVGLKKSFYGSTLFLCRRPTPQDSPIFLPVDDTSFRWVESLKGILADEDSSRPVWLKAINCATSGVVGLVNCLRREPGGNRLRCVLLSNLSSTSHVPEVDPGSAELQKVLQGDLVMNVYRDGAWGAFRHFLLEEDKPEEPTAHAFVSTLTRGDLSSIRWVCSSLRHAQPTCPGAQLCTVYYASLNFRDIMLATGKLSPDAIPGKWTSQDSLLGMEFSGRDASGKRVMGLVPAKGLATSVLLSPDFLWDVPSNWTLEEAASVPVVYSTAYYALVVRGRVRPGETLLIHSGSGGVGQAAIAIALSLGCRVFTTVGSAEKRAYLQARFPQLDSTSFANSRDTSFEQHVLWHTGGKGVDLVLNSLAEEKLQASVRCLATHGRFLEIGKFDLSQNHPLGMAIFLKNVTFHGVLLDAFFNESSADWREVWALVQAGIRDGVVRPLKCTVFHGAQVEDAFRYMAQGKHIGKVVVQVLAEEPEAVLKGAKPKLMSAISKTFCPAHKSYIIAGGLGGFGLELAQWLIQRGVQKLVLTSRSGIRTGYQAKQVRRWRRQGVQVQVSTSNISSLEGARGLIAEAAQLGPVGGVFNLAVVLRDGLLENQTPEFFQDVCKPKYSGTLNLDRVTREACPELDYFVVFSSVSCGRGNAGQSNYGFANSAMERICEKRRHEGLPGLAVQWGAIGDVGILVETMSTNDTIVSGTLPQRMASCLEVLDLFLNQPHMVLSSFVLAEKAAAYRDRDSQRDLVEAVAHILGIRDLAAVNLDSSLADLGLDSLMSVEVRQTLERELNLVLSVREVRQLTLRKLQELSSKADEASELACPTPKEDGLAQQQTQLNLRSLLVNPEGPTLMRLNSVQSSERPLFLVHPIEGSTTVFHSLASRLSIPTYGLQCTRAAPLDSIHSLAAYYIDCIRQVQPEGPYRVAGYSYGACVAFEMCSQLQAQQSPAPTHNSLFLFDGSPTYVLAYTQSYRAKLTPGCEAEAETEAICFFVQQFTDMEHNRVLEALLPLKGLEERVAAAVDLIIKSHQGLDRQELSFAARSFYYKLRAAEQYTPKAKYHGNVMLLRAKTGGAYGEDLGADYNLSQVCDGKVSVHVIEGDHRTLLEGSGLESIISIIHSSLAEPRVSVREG
rCAG binder: r(CAG) repeat RNA binding; TO-PRO-1 dye displacement fluorescence; AID 651821; inhibition, % at 3 µM; actives 1.3% (n = 370,000);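 active means inhibition above the plate cutoff, the mean of all test compounds on that plate plus 3 SD, cut at about 35% in these data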;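 further: higher means more dye released from RNA so lower well fluorescence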
Myeloid diff MLP: promotes myeloid progenitor differentiation | ER-HoxA9 myeloid progenitors, lysozyme-GFP differentiation, flow cytometry | calls only at 10 µM | actives 1% (n = 360,000) | AID 624256;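 active means normalized GFP-positive differentiation at or above the plate's own cutoff, the solvent-only control mean plus 3 SD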;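 further: cells exposed to compound for four days before flow analysis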
MPTP block: inhibitors of mitochondrial permeability transition pore; isolated mouse mitochondria, Ca2+ swelling absorbance, 30 min; inhibition, % at 10 µM; actives 1.4% (n = 360,000);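 active means inhibition of 50% or more, scaled per plate between neutral and stimulator controls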
Large screens that a line does not name were inactive. Compounds with a hit are over-represented: about 5.7% of the library has one in this group of screens.

COc1ccc2c(c1)CN1C(=O)N(C3CCCC3)S(=O)(=O)CC21 (stereo not given)	none (no result: NR3A LBD binder, FAS TE block, Myeloid diff MLP, MPTP block)
COc1ccc(-c2noc(CCC(=O)N3CCN(c4ccccc4Br)CC3)n2)cc1	none
COC(=O)/C=C1/S/C(=N/NC(=O)c2ccccc2OC)NC1=O	Myeloid diff MLP active
COc1cc(OC)cc(C(=O)NCC(=O)OCC(=O)c2cc(C)n(Cc3ccco3)c2C)c1	NR3A LBD binder 19
Cc1ccccc1NC(=O)C[n+]1cc(-c2ccccc2)n2c1CCC2	none
Cc1ccccc1C(=O)N[C@H](C(=O)N1CCC[C@H]1C(=O)NC1CCCC1)C1CCCCC1	none (no result: NR3A LBD binder, FAS TE block, Myeloid diff MLP, MPTP block)
C[C@H](CO)N1C[C@H](C)[C@@H](CN(C)C(=O)NC2CCCCC2)Oc2c(NC(=O)C3CCCCC3)cccc2C1=O	none
Cc1c(NC(=O)COc2cccc(Br)c2)c(=O)n(-c2ccccc2)n1C	none
COc1ccc(Br)cc1C=NNS(=O)(=O)c1ccc(C)cc1	none (no result: NR3A LBD binder)
CCCCOP(=O)(OCCCC)C(Nc1ccccc1)c1ccc2c(c1)OCO2 (stereo not given)	NR3A LBD binder 14
CCCNC(=S)Nc1ccc(Br)cc1	none
O=C(Cc1cccs1)N1CCN=C1SCc1cccc(F)c1	none
COC(=O)c1nc(C(=O)OC)c(C(=O)OC)nc1C(=O)OC	none
Cc1cc2c(c(=O)o1)[C@@]1(C(=O)N(C)c3ccccc31)C1=C(CCC1=O)O2	none (no result: NR3A LBD binder, FAS TE block, Myeloid diff MLP, MPTP block)
COc1ccc(C(c2nnnn2C2CCCC2)N2CCN(C3CCCC3)CC2)cc1OC (stereo not given)	NR3A LBD binder 10.8
CCN(Cc1ccccc1)c1ccc(/C=N/NS(=O)(=O)c2ccc(C)c([N+](=O)[O-])c2)cc1	NR3A LBD binder 18
Cc1ccc2c(c1)-c1c(cnn1CC(=O)NCCc1ccccc1F)CO2	none (no result: NR3A LBD binder, FAS TE block, Myeloid diff MLP, MPTP block)
CC(C)(C)c1ccc(-c2cc(-c3ccccc3O)[nH]n2)cc1	NR3A LBD binder 19
O=c1c(O)c(-c2ccccc2)oc2cc(O)cc(O)c12	NR3A LBD binder 11.0
Nc1nc(O)c(N=Nc2ccc(S(N)(=O)=O)cc2)c(=O)[nH]1	none (no result: FAS TE block, Myeloid diff MLP, MPTP block)
COC(=O)CSc1cc([N+](=O)[O-])ccc1NC(=O)OC	Myeloid diff MLP active
CN(Cc1ccccc1)C(=O)OCc1cn(Cc2cccc(F)c2)nn1	none (no result: NR3A LBD binder, FAS TE block, Myeloid diff MLP, MPTP block)
COc1c(Cl)cc(Cl)cc1/C=N/NC(=O)c1nnn(-c2nonc2N)c1CN1CCC(C)CC1	NR3A LBD binder 12.2
O=C(Nc1ccc(-c2csc(Nc3ccccc3)n2)cc1)c1cccc(C(F)(F)F)c1	NR3A LBD binder 25.9
COc1ccccc1NC(=O)CC1C(=O)NCCN1C(=O)Nc1ccc(Cl)c(Cl)c1 (stereo not given)	NR3A LBD binder 11.9
Clc1cccc(N/N=C/c2ccc(N3CCOCC3)cc2)c1	none
Cc1ccccc1S(=O)(=O)N(C)C[C@H]1OCc2cnnn2CCCC(=O)N([C@H](C)CO)C[C@H]1C	Myeloid diff MLP active (no result: NR3A LBD binder)
O=S(=O)(NCc1cn2ccsc2n1)c1cccs1	none
COc1c([N+](=O)[O-])c(=O)oc2ccccc12	NR3A LBD binder 12.6
N#CC1=C(N)Oc2c(ccc3ccccc23)C1c1ccsc1 (stereo not given)	none
COC(=O)[C@]12C[C@H](CC(=O)N3CCSCC3)C(=O)N(Cc3ccccc3)C1=C[C@H](C(C)C)O[C@@H]2C1CC1	none (no result: NR3A LBD binder, FAS TE block, Myeloid diff MLP, MPTP block)
Cc1sc2nc3ccc(NCc4ccco4)nn3c(=O)c2c1C	Myeloid diff MLP active
COc1ccc(S(=O)(=O)NC(=O)C2(C)CCN2C(=O)Cc2ccccc2Cl)cc1 (stereo not given)	none (no result: NR3A LBD binder)
Cc1nc(-c2ccc(C(=O)Nc3ccc(F)cc3)cc2)cs1	NR3A LBD binder 10.9
COc1cccc(N(C)C(=O)[C@@H](C2CC2)[C@@H](O)c2ccc(Cl)cc2)c1	none (no result: NR3A LBD binder, FAS TE block, Myeloid diff MLP, MPTP block)
COc1ccc(Nc2cc(Nc3ccc(OC)cc3)ncn2)cc1	NR3A LBD binder 16.1
O=C(NCc1ccccc1)[C@@H]1CCCN1C(=O)[C@H]1CCCN1C(=O)C1CCCCC1	none (no result: NR3A LBD binder, FAS TE block, Myeloid diff MLP, MPTP block)
CN1C(=O)N(c2ccccc2)C(Nc2nncs2)C1(C)C (stereo not given)	Myeloid diff MLP active
Cc1noc(C)c1NC(=O)N(C)C[C@H]1Oc2ccc(NC(=O)Cn3cnnn3)cc2C(=O)N([C@H](C)CO)C[C@@H]1C	none
CC(NC(=O)c1c(N)[nH]c(C(=O)c2ccc(Cl)cc2)c1-c1ccc(Br)cc1)c1cccc2ccccc12 (stereo not given)	none (no result: NR3A LBD binder, FAS TE block, Myeloid diff MLP, MPTP block)
C/C(=N\NC(=O)c1c(Cl)cnn1C)c1ccc(NC(=O)c2ccc(Br)o2)cc1	NR3A LBD binder 14
CCCOc1ccc(C(=O)Nc2ccc(NC(=O)c3cccs3)cc2)cc1	NR3A LBD binder 14
S=c1[nH]nc(-c2cc(-c3ccccc3)n[nH]2)n1/N=C/c1ccccc1	none

Screening data (PubChem)
